{
  "source": "the supplement of paper PMC6411743",
  "biological_target": "T1, ACLY (UniProt P53396)",
  "T1 sequence (whole entry)": "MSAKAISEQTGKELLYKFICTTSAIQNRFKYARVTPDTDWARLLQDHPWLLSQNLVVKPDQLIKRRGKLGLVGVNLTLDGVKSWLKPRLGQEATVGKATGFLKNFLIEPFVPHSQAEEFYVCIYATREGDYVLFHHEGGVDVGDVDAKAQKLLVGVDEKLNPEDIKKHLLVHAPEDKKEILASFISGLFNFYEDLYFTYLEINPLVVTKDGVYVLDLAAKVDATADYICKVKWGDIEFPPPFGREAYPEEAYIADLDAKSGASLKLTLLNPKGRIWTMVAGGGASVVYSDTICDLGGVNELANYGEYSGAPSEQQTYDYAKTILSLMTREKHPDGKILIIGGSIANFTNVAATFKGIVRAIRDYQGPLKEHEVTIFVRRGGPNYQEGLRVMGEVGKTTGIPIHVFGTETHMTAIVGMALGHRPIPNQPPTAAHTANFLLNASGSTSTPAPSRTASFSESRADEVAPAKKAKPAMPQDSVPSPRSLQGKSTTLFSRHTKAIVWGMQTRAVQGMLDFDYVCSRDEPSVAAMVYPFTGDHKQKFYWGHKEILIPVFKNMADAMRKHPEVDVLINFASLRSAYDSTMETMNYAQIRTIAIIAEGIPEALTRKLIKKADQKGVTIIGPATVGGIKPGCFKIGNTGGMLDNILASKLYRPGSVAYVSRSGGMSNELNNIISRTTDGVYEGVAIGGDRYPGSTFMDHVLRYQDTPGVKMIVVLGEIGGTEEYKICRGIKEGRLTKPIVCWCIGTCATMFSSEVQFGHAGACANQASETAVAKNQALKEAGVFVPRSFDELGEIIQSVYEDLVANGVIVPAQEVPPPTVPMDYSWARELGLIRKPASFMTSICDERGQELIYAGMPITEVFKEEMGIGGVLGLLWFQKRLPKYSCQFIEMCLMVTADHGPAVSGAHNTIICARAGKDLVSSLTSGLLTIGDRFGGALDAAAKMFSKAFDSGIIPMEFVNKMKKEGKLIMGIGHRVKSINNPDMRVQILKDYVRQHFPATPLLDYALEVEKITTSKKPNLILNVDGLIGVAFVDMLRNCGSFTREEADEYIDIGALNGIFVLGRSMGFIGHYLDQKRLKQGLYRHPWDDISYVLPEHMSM",
  "assay": "NP40-soluble protein abundance relative to vehicle (solubility fold change) (ratio); higher = more soluble protein in presence of GTP",
  "protocol": "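Solubility proteome profiling in Jurkat crude lysate. Lysate was treated with Mg-GTP (0.1-10 mM) for 10 min at room temperature and 3 min at 37 °C, then solubilised with 0.8% NP40 and benzonase, followed by ultracentrifugation. Proteins were quantified by TMT10 LC-MS/MS; the value is the NP40-soluble abundance relative to the NP40-processed vehicle, from 3 independent experiments.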",
  "note": "± gives the standard deviation of the averaged measurements. Targets with the largest changes are over-represented here; the source holds about 5,400 in all.",
  "data": [
    {"compound": "Nc1nc2c(ncn2[C@@H]2O[C@H](COP(=O)(O)OP(=O)(O)OP(=O)(O)O)[C@@H](O)[C@H]2O)c(=O)[nH]1", "note": "[guanosine triphosphate]", "values": [
      {"measurement": "NP40-soluble protein abundance", "setting": "concentration: 0.1mM", "value": "1.06 ± 0.044"},
      {"measurement": "NP40-soluble protein abundance", "setting": "concentration: 0.5mM", "value": "1.08 ± 0.088"},
      {"measurement": "NP40-soluble protein abundance", "setting": "concentration: 1mM", "value": "0.972 ± 0.084"},
      {"measurement": "NP40-soluble protein abundance", "setting": "concentration: 2mM", "value": "0.968 ± 0.11"},
      {"measurement": "NP40-soluble protein abundance", "setting": "concentration: 4mM", "value": "0.991 ± 0.084"},
      {"measurement": "NP40-soluble protein abundance", "setting": "concentration: 6mM", "value": "0.963 ± 0.11"},
      {"measurement": "NP40-soluble protein abundance", "setting": "concentration: 8mM", "value": "0.97 ± 0.065"},
      {"measurement": "NP40-soluble protein abundance", "setting": "concentration: 10mM", "value": "0.906 ± 0.07"}
    ]}
  ]
}
